Measured values reported in PubChem BioAssay (NCI).
“And” between values parts separate entries of the source, which are not always exact repeats. Equal values may be shown once. Compounds without any hit were thinned out: in the full panel of roughly 79,000, 15% have a hit. A structure can be active in one record and inactive in another. The source made the active and inactive calls. Cut-off read from the data, not from the text of the source: active = growth inhibition above about 70%; inactive = the rest.

Tests used:
[1] = NCI Yeast Anticancer Drug Screen. Data for the mec2-1 strain (AID 157); conditions: S. cerevisiae mec2-1 strain, stronger effect = higher value
Summary of the method: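 Mutant yeast (mec2-1) grown with compound; growth inhibition relative to vehicle control reported.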

[2] = NCI Yeast Anticancer Drug Screen. Data for the sgs1 mgt1 strain (AID 161);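 note: 0% = growth of cultures given vehicle only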; conditions: S. cerevisiae sgs1 mgt1 strain, stronger effect = higher value
Summary of the method: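 Compounds are added to genetically altered yeast, and growth is compared with cultures given vehicle alone to give percent inhibition.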

[3] = NCI Yeast Anticancer Drug Screen. Data for the cln2 rad14 strain (AID 165);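 note: 0% = growth equal to vehicle treated cultures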; conditions: S. cerevisiae cln2 rad14 strain, stronger effect = higher value
Summary of the method: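 Readout is yeast growth inhibition versus vehicle-treated controls, using a strain with cln2 and rad14 alterations exposed to compound.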

[4] = NCI Yeast Anticancer Drug Screen. Data for the bub3 strain (AID 167); conditions: S. cerevisiae bub3 mutant strain, stronger effect = higher value
Summary of the method: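 Screening used yeast with an engineered genetic alteration affecting cell cycle control. Compound-exposed cultures were compared with vehicle cultures, and reduced growth was taken as inhibition.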

[5] = NCI Yeast Anticancer Drug Screen. Data for the mlh1 rad18 strain (AID 175); conditions: S. cerevisiae mlh1 rad18 strain growth inhibition, stronger effect = higher value
Summary of the method: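 Genetically defined yeast (DNA repair-deficient) exposed to compounds; growth inhibition determined relative to vehicle.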

[6] = NCI Yeast Anticancer Drug Screen. Data for the rad50 strain (AID 155);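 note: 0% = growth of vehicle-only cultures of the same strain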; conditions: S. cerevisiae rad50 strain growth inhibition, stronger effect = higher value
Summary of the method: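 Relative growth inhibition (compound vs vehicle) was measured in yeast with a defined repair-gene alteration.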

[7] = NCI Yeast Anticancer Drug Screen. Data for the wt2 strain (AID 169);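 note: 0% = growth of vehicle-treated yeast cultures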; conditions: S. cerevisiae wt2 strain growth inhibition, stronger effect = higher value
Summary of the method: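 Against vehicle-treated controls, the growth of yeast exposed to each compound was compared, and the inhibition was recorded.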

[8] = at 5.0 µM (retest, dose inferred, filed as 0.5)
[9] = at 50.0 µM (retest, dose inferred, filed as 5.0)

Measured: growth inhibition

OC(C/C=C/c1ccccc1)(c1ccccc1)c1ccccc1
active: [1]; at 50.0 µM 98.7% | [2]; at 50.0 µM 98.1% and 98.2% | [3]; at 50.0 µM 96.9% and 98.2% | [4]; [9] 83% | [4]; at 50.0 µM 96.8% and 97.7% | [5]; at 50.0 µM 97.4% and 98.2%
inactive: [1]; [8] -1% | [1]; [9] 48% | [2]; [8] 7% | [2]; [9] 52% | [3]; [8] 7% | [3]; [9] 55% | [4]; [8] 29% | [5]; [8] -2% | [5]; [9] 61%

O=C(CC(=O)CC(O)(c1ccccc1)c1ccccc1)CC(=O)c1ccccc1
inactive: [1]; [8] -10% | [2]; [8] 0% | [3]; [8] -11% | [4]; [8] -8% | [5]; [8] 30%
active: [1]; [9] 98% | [1]; at 50.0 µM 98% | [2]; [9] 98% | [2]; at 50.0 µM 98% | [3]; [9] 94% | [3]; at 50.0 µM 98% | [4]; [9] 96% | [4]; at 50.0 µM 97.2% | [5]; [9] 97% | [5]; at 50.0 µM 98%

CC(C)C(N)C(=O)NC(C(=O)NC(C(=O)O)C(C)C)C(C)C (centres undefined)
inactive: [6]; at 50.0 µM -1.6% [middle of 6 runs] | [1]; at 50.0 µM 6.8% [middle of 6 runs] | [2]; at 50.0 µM 3.35% [middle of 6 runs] | [4]; at 50.0 µM 6.2% [middle of 6 runs]

Cn1c2ccccc2c(=O)c2ccccc21
-16.6% (inactive) and 82% (active): [6]; at 50.0 µM
inactive: [6]; [8] 4% | [6]; [9] 38% | [2]; [8] -5% | [2]; [9] 9% | [2]; at 50.0 µM -17.4% and 18.6% | [3]; [8] -4% | [3]; [9] -2% | [3]; at 50.0 µM -11.3% and -35.4% | [4]; [8] -9% | [4]; [9] 1% | [4]; at 50.0 µM 14.2% and 3.6% | [5]; [8] -1% | [5]; [9] 20% | [5]; at 50.0 µM -28.4% and 31.8%

CC[N+](C)(C)c1ccccc1
inactive: [1]; [8] 48% | [1]; at 50.0 µM 26.7% | [2]; [8] -40% | [2]; [9] 1% | [2]; at 50.0 µM 48.2% | [3]; [8] 46% | [3]; [9] 24% | [3]; at 50.0 µM 17.9% | [4]; [8] -1% | [4]; [9] 28% | [7]; at 1.2 µM -24% | [7]; at 3.7 µM -23% | [7]; at 11.0 µM -25% | [7]; at 33.0 µM -16% | [7]; at 100.0 µM -24% | [5]; [8] 45% | [5]; at 50.0 µM 28.9%
active: [1]; [9] 93% | [4]; at 50.0 µM 74.2% | [5]; [9] 82%

Cc1nc2cc(Cl)ccc2n1-c1ccccc1
inactive: [1]; [8] 38% | [1]; at 50.0 µM 17% | [2]; [8] -7% | [3]; [8] 32% | [3]; at 50.0 µM 44% | [4]; [8] 4% | [7]; at 1.2 µM 7% | [7]; at 3.7 µM 11% | [7]; at 11.0 µM 9% | [7]; at 33.0 µM 37% | [5]; [8] 36% | [5]; at 50.0 µM 60.2%
active: [1]; [9] 98% | [2]; [9] 94% | [2]; at 50.0 µM 77.2% | [3]; [9] 99% | [4]; [9] 97% | [4]; at 50.0 µM 76.5% | [7]; at 100.0 µM 96% | [5]; [9] 85%

COc1cc2c(cc1O)CC[n+]1cc3c(OC)c(OC)ccc3cc1-2
inactive: [6]; at 50.0 µM -56% and 3.1% and -3% | [1]; at 50.0 µM -20% and -15.3% and 0.25% | [2]; at 50.0 µM -20.8% and 0.8% and 20.3% | [3]; at 50.0 µM 9.65% and 5.15% and -13.2% | [4]; at 50.0 µM -15.4% and -3.15% and 15.6% | [5]; at 50.0 µM -11.1% and -69.1% and 0%

NS(=O)(=O)c1ccc(Nc2c3ccccc3nc3c(C(=O)N4CCN(CCO)CC4)cccc23)cc1
active: [5]; at 50.0 µM 79.8%
inactive: [6]; [8] 61% | [6]; [9] 61% | [6]; at 50.0 µM 38.6% | [2]; [8] 60% | [2]; [9] 60% | [2]; at 50.0 µM 24.4% | [3]; [8] 25% | [3]; [9] 25% | [3]; at 50.0 µM 29.9% | [4]; [8] 32% | [4]; [9] 32% | [4]; at 50.0 µM 23.9% | [5]; [8] 30% | [5]; [9] 30%

c1ccc(-c2conc2-c2ccccc2)cc1
active: [1]; [9] 91% | [2]; [9] 90% | [4]; [9] 92% | [5]; [9] 95% | [5]; at 50.0 µM 71.3%
inactive: [1]; [8] -7% | [1]; at 50.0 µM 19.1% | [2]; [8] 9% | [2]; at 50.0 µM 31.4% | [3]; [8] -32% | [3]; [9] 68% | [3]; at 50.0 µM -2.5% | [4]; [8] -20% | [4]; at 50.0 µM 54% | [5]; [8] -10%

CN1C(c2ccccc2)CC(=NOCc2ccccc2)CC1c1ccccc1 (centres undefined)
inactive: [3]; [8] 65%
active: [1]; [8] 94% | [1]; [9] 97% | [1]; at 50.0 µM 83.8% | [2]; [8] 76% | [2]; [9] 97% | [2]; at 50.0 µM 88.8% | [3]; [9] 97% | [3]; at 50.0 µM 86.6% | [4]; [8] 78% | [4]; [9] 96% | [4]; at 50.0 µM 84% | [5]; [8] 94% | [5]; [9] 96%
